39 compounds from PubChem BioAssay AID1259240 (Keith Lab, Institute of Cancer Science, University of …, 2017) can be followed below.

Values without a mark were called inactive. Activity calls are given as the source filed them. Rule as the data show it: active = fold change mostly below about -2 (no sharp cut-off); inactive = mostly above about -1.8.

The test can be described thus: modulation of TERT promoter-driven luciferase – cell-based, luciferase reporter, human, primary screen (AID 1259240). The settings on record: A2780 TERT promoter luciferase reporter, 16 h; at 20 µM, fold versus average of vehicle-only wells.
Turning to `CC(=O)c1cccc(Nc2nc(-c3c(C)nc4cc(C)ccn34)cs2)c1`, the fold change is -2.84 (active).

`c1ccc(CNc2nc3ccccc3n3cnnc23)nc1`: the fold change was 1.11.

Regarding `COC(=O)c1sc2ccccc2c1N`, the fold change was 1.26.

With `Cc1nc(SCC(=O)Nc2ccc([N+](=O)[O-])cc2)c2c(=O)n(C)c(=O)n(C)c2n1`, the fold change is -1.11.

For `CN(C)c1ccc(/C=C2/SC(=S)NC2=O)cc1`, the fold change is -4.47 (active).

Take `CCc1c2c(nc3sc(C(=O)NCc4ccc5c(c4)OCO5)c(N)c13)CC(C)(C)CC2=O`: the fold change was -1.01.

On to `CCOC(=O)c1c(NC(=O)Nc2ccc(F)cc2)sc2c1CCN(C(=O)OCC)C2`, for which the fold change was -1.41.

As to `c1ccc(-c2nnc3ccc(NCCCN4CCc5ccccc5C4)nn23)cc1`, the fold change is -1.21.

As to `Cc1ccc(N2C(=O)c3n[nH]c(C)c3C2c2ccccc2Cl)cc1` (centres undefined), the fold change is -1.14.

As for `O=C(C1CCCN1S(=O)(=O)c1cccc2nsnc12)N1CCN(c2ccccn2)CC1` (centres undefined), the fold change is -1.3.

For the compound `CCCn1c(NCc2cccs2)nc2ccccc21`, the fold change was 1.22.

`CCOC(=O)C1CCCN(c2c(NCC3COc4ccccc4O3)c(=O)c2=O)C1` (centres undefined): the fold change was 1.35.

As to `CCOC(=O)N1CCC(Nc2c(N3CCOCC3)c(=O)c2=O)CC1`, the fold change is -1.09.

Turning to `Cc1[nH]nc2c1C(c1ccccc1F)NC2=O` (centres undefined), the fold change is -1.71.

Regarding `CCOC(=O)CN1CC23C=CC(O2)C(C(=O)Nc2ccc(OCC)cc2)C3C1=O` (centres undefined), the fold change is 1.29.

In the case of `O=C1C2CCCCC2C(=O)N1c1nc2nc(-c3ccccc3)cc(=O)n2[nH]1` (centres undefined), the fold change was 1.17.

`COc1cc(Nc2nnc(Cc3ccncc3)c3ccccc23)cc(OC)c1OC`: the fold change was -1.31.

For the compound `Cc1ccc(C)c(N2CCN(C(=O)CCCc3nnc4n5nc(C)nc5c5ccccc5n34)CC2)c1`, the fold change was -1.04.

In the case of `CCOC(=O)CNc1c(N(C)C2CCCCC2)c(=O)c1=O`, the fold change was -1.1.

Take `CCN1C(=O)C(O)(CC(=O)c2ccc3c(c2)OCCO3)c2ccccc21` (centres undefined): the fold change was -1.17.

Turning to `Cc1ccc(C2C3=C(CC(C)(C)CC3=O)Nc3ncnn32)cc1` (centres undefined), the compound was classed as inactive.

For the compound `CN(C)CCNC(=O)C(=O)Nc1ccc2nc3n(c(=O)c2c1)CCCCC3`, the fold change was 1.06.

Regarding `Cc1nc2ncccn2c1-c1csc(Nc2ccc(Cl)cc2)n1`, the fold change is -2.31 (active).

With `CCOC(=O)N1CCC(Nc2c(N3CCCC3)c(=O)c2=O)CC1`, the fold change is -1.12.

`CCC(CO)NS(=O)(=O)c1ccc(OC)c(-c2nnc3c4ccccc4c(C)nn23)c1` (centres undefined): the fold change is -1.69.

In the case of `CCn1c(SCC(=O)N2CCCc3ccccc32)nnc1-c1c[nH]c2ccccc12`, the compound was called inactive.

Regarding `Nc1cc(-c2ccccc2)nn1S(=O)(=O)c1cccc([N+](=O)[O-])c1`, the fold change is 1.1.

For the compound `Cn1c(SCC(=O)NCc2ccco2)nnc1-c1c[nH]c2ccccc12`, the compound was called inactive.

For `O=C(CSc1nc(-c2ccco2)cc(C(F)(F)F)n1)N1CCSCC1`, the fold change is -1.96.

Consider `Cc1cc2c(cc1C)NC(c1nc3ccccc3[nH]1)C1=C(CC(C)(C)CC1=O)N2` (centres undefined), for which the fold change was -1.29.

Turning to `CN1C(=O)C(O)(CC(=O)c2ccccc2O)c2cc(Br)ccc21` (centres undefined), the fold change was 1.07.

Take `CCOC(=O)C1CCN(c2c(NCCN(C)C)c(=O)c2=O)CC1`: the fold change is 1.32.

Turning to `Cn1c(=O)[nH]c(=O)c2c1nc(NCCc1ccccc1)n2CCO`, the fold change was -1.23.

As to `CCOC(=O)C1CCN(c2c(N(C)C3CCCCC3)c(=O)c2=O)CC1`, the fold change was 1.32.

`Cn1c(=O)c2c(SCC(=O)Nc3ccc(F)cc3)nc(-c3ccco3)nc2n(C)c1=O`: the fold change was 1.12.

With `CN(CC(=O)NCc1cccs1)S(=O)(=O)c1ccc2c(c1)n(C)c(=O)c(=O)n2C`, the fold change was 1.51.

In the case of `COc1ccc(Cl)cc1N1CC(O)=C(c2nc3ccccc3c(=O)[nH]2)C1=N`, the compound was called inactive.

For the compound `Cc1cc(Cl)ccc1OCc1nc(-c2ccc(-n3cccc3)cc2)no1`, the fold change was -1.5.

In the case of `O=C(CN1C(=O)C2(OCCO2)c2ccccc21)c1ccc(F)cc1`, the fold change was 1.12.
